Test results taken from the supplement of paper PMC6555819.

System: PPARg:RXRa DBDmut IVT, anti-RXR (DBD mutation: RXRa K156A/R161A, NR concentration 270 nM, RXRa partner concentration 90 nM)
Experiment: PBM binding z-score (relative to random genomic background probes); higher = stronger binding; sequences stand for … in GC…GCGATTGACAGCGTAGAATGAAGG
How it was run: (§1)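 Each nuclear receptor dimer, without ligand, was incubated for 1 h on custom Agilent 4×180K protein-binding microarrays. Binding was detected with antibodies against each partner (one per run), and scanned fluorescence was regression-normalized. The binding z-scores are referenced to random human genomic background probes.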

Sequence	PBM binding z-score
GCATATAGGTAATACCAGGTGAAAGTCCGATTGT	4.03
TCAGAAAGGTGAAGGTAACTCAGGTACGCAGTCG	4.06
GGAACGAGGGCATACGAGTTGATAGCATGGCGAT	2.9
AGAATGAGGTTACCGAAGATCAGGGAAACGCTTG	3.97
CCGACTGGGGCAGAAAGGTAACCATACCATCCGG	1.07
AGTCACAGTTCACTAGGTAACGTAAGATTCAGCT	2.42
GATCGGAGGACAAGGTCAGAGCTTTGTCCGTAGA	-0.00086
CTCGAAAGGTCGGTTGAGGCGAGTATACGGATAA	-0.316
ACAGACAGGTGTTGAAGGTAACTCAGGCTATCAT	-0.116
GTACCAAGGTGAATAGGTCATTGATGAGTAGGCG	3.17
AGAATAAGGTTATTAAGATCAGGGAATTGCGGTC	2.24
ATTTCTAGGTAAAGATAGTTCAGTGAATGCAAAT	4.34
CGAACTAGGTCAAGGACTGTGAATCTCCGCACGC	8.18
TCTTGTAGATCAACAGGAGGTTAAGAATGATCGA	1.72
CGTCCAAGGTCAATGCTTGGTCAGTGAAAGCATT	2.65
CCTATTAGTCGACCATAAGGGCAACCGAAGCTCG	0.311
TATACAGGGTCAAAGGCGAGAGTACGAATGTCGA	2.19
TCTTGTAGATCAATAGAGGTTAAGGAAGTGCGCT	1.91

System: PPARg:RXRa IVT, anti-PPARg (NR concentration 270 nM, RXRa partner concentration 90 nM)
Experiment: as above
How it was run: as §1

Sequence	PBM binding z-score
CGTCCAAGGTCATAGGAGATCAGTGAAGACAGAT	3.43
CCTTACGGGTCAAGGCTATAGCACGGGTGGTACG	3.1
CGAACGAGGGCATGAGTTGATAGCAAATGCCGAT	2.03
CCAGACAGGTGAGAAGGTAACTCCGCCTCGATTA	0.448
TCTACTAGTTGATTAGGGCAACCGAAACAGCGGA	1.11
GAGACAGGGTCAAGGCCAGAGTACGCGTATTGAT	2.9
TCTAGTTGGTCACGGAGGTCACTCACGACGGGTA	3.97
CTCGAAAGGTCGGTTGAGGTGTGTATACGGATAA	0.529
CCTACTGGGCCATTCAGAGTTCATTGATCATATG	3.73
CAGCCTAGGTTAGGGCCAGTATAGGAGGAACGTT	-0.377
GCGACTGGGGCCAAGCAGGTTACCATAAGGTTGG	-0.0452
CGAACGAGGGCATGAGTTGATGGCAAATGCCGAT	2.23
GGAACGATGGCAAGTTGATAGCAGAGTTTGATGG	-0.751
CGTCCAAGGTCAAAGGTCAGTCAAGAGATGACGG	5.75
CGTCCAAGGTCAAAGGTCAGTGCAGAGATGACGG	5.49
CCTTCTGGGCCAAAGGTCATTGATTCCAATGCTC	6.5
TTTTGTAGATCAAGCAGGTTAAGAAAGCCTGAGT	1.22
AAGACAGGGTCATCGTAGGCCAGAGTACGCACAG	2.99
GCTAGCAGGCCATTTAGGTCACTCAATGACGGGC	2.41
AATACAGGGTCACTAGGCCAGAGTTGGTACGAAT	5.77

Sequence	PBM binding z-score
TCATATAGGTAATACAGGTGAAAGTGGGCATCTA	3.76
CGAACTAGGTCTAGGACAGTGAATCTCCGCACGC	1.58
GCATATAGGTAATACCAGGTGAAAGTCCGATTGT	3.4
TCAGAAAGGTGAAGGTAACTCAGGTACGCAGTCG	2.93
GGAACGAGGGCATACGAGTTGATAGCATGGCGAT	1.74
AGAATGAGGTTACCGAAGATCAGGGAAACGCTTG	3.55
CCGACTGGGGCAGAAAGGTAACCATACCATCCGG	1.73
AGTCACAGTTCACTAGGTAACGTAAGATTCAGCT	3.71
GATCGGAGGACAAGGTCAGAGCTTTGTCCGTAGA	0.881
CTCGAAAGGTCGGTTGAGGCGAGTATACGGATAA	0.197
ACAGACAGGTGTTGAAGGTAACTCAGGCTATCAT	-0.388
GTACCAAGGTGAATAGGTCATTGATGAGTAGGCG	4.04
AGAATAAGGTTATTAAGATCAGGGAATTGCGGTC	1.81
ATTTCTAGGTAAAGATAGTTCAGTGAATGCAAAT	3.44
CGAACTAGGTCAAGGACTGTGAATCTCCGCACGC	8.06
TCTTGTAGATCAACAGGAGGTTAAGAATGATCGA	0.852
CGTCCAAGGTCAATGCTTGGTCAGTGAAAGCATT	3.19
CCTATTAGTCGACCATAAGGGCAACCGAAGCTCG	-0.00504
TATACAGGGTCAAAGGCGAGAGTACGAATGTCGA	4.69
TCTTGTAGATCAATAGAGGTTAAGGAAGTGCGCT	0.959
